For 40 molecules, growth results are on record in PubChem BioAssay (NCI).

SMILES strings stand for the structures. Compounds without any hit were thinned out: in the full panel of roughly 83,000, 20% have a hit.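 Testing used 96-well plates and a 48-hour single-concentration exposure. Example: -40 means 40% of the starting cells died.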 Values without a mark were called inactive. Calls of active or inactive are those of the source. Rule for the calls: active = growth percent below 10; inactive = the rest.

The test has as its system HL-60(TB) leukemia. Description: NCI-60 one-dose screen, 48 h (100 = growth as untreated, 0 = no growth, -100 = all killed). Particulars: 10 µM unless noted.
As for `N#CC1=C(N)Oc2c(c(N)nn2-c2ccccc2)C1c1ccc(Cl)cc1` (stereo not given), the growth was 110%.

Turning to `COc1cc(/C=C/C(=O)c2cc(-c3ccc(F)cc3)ccc2O)cc(OC)c1OC`, the growth was 39.5%.

`CS(=O)(=O)Nc1cncc(-c2ccc3ncnc(Nc4ccc(F)c(Cl)c4)c3c2)c1`: the growth was 6.11% (active).

Turning to `NS(=O)(=O)c1ccc(NCC(=O)Nc2ccc(-c3nc4ccccc4s3)cc2)cc1`, the growth was 33.4%.

For the molecule `CC[C@@H]1C(=O)N(C)c2cnc(Nc3ccc(C(=O)NC4CCN(C)CC4)cc3OC)nc2N1C1CCCC1`, the growth was -42.1% (active).

In the case of `O=C1CSc2ccccc2N1`, the growth was 121%.

On to `COc1ccc(/C(C)=C(\c2ccc(Cl)cc2)c2ccc(OCCN3CCCC3)cc2)cc1F`, for which the growth was 0.205% (active).

On to `COC(=O)/C(=C\c1c(C)[nH]c2ccccc12)S(=O)(=O)c1ccccc1`, for which the growth was -27.3% (active).

Consider `CCNC(=O)Oc1ccc(/C(=C(\C)c2ccccc2)c2ccc(OCCN(CC)CC)cc2)cc1`, for which the growth is 52.5%.

For `Cc1cc(Cl)nc(NCc2cc(Nc3ccnc4cc(Cl)ccc34)ccc2F)n1`, the growth is 42.4%.

`O=C(C[n+]1ccn(CC(OCc2ccc(Cl)cc2Cl)c2ccc(Cl)cc2Cl)c1)c1ccc(F)cc1` (stereo not given): the growth was -51.8% (active).

In the case of `O=c1[nH][n+](-c2ccc(Br)cc2)no1`, the growth is 20.2%.

For `CCC(c1ccccc1)c1noc(CCN(CC)CC)n1` (stereo not given), the growth was 77.3%.

In the case of `C=C1C(=O)O[C@H]2[C@H]1CC/C(COC(=O)NCCCCCCCCNC(=O)OC/C1=C/CC[C@@]3(C)O[C@H]3[C@H]3OC(=O)C(=C)[C@@H]3CC1)=C\CC[C@@]1(C)O[C@@H]21`, the growth is -50.2% (active).

With `COc1cc(/C=C/C(=O)c2cccc(-n3cc(-c4cc(OC)c(OC)c(OC)c4)[nH]c3=O)c2)cc(OC)c1OC`, the growth was -18.5% (active).

Consider `O=C1N/C(=N/N=C(c2ccccc2)c2ccccc2)S/C1=C\c1ccc(Br)cc1`, for which the growth is 89.1%.

In the case of `COC(=O)c1nc(=S)[nH]c(C(=O)OC)c1C(=O)c1ccc(OC)cc1`, the growth is 107%.

Turning to `O=C(O)c1cc(C(=O)O)cc([N+](=O)[O-])c1`, the growth is 94.5%.

`O=C(/C=C/c1c(Cl)nc2sccn12)c1ccc(F)c(F)c1`: the growth was 78.3%.

With `O=C(CNC(=O)c1cccc2ccccc12)Nc1ccccc1Oc1cccc(O)c1`, the growth is -24.1% [5 µM] (active).

On to `Cc1cc(C#Cc2ccccc2)ccc1-n1c(/C=C/c2ccc(F)cc2)nc2ccccc2c1=O`, for which the growth was 34.3%.

Take `CCCCCCCCO`: the growth was 93.8%.

For `NNC(=O)CNC(=O)Nc1n[nH]c(=S)s1`, the growth was 107%.

For `CCOC(=N)c1ccc(C(=N)OCC)cc1`, the growth is 101%.

For `CC1=C2[C@@H](CC1)[C@]1(C)O[C@@](c3ccccc3)(C[C@H]1OC(=O)CO)[C@H]2OC(=O)/C=C/c1ccccc1`, the growth was 88.5%.

With `COc1ccc(Nc2cc(NC(=O)CNc3cc(OC)c(Cl)c(OC)c3Cl)ncn2)cc1`, the growth is 75.1%.

For the molecule `CCCC(F)C(=O)O` (stereo not given), the growth was 97.3%.

As to `COc1cc(/C=C/C(=O)c2ccccc2O)ccc1OCCCOc1cc2c(cc1OC)C(=O)N1CCC[C@H]1C=N2`, the growth was -27.4% (active).

With `CCOC(=O)c1sc(-c2ccc(OS(=O)(=O)C[C@]34CCC(CC3=O)C4(C)C)c(C=O)c2)nc1C`, the growth was -5% (active).

With `COc1ccc(NC(=O)c2ccc(C(=O)Nc3ccc(OC)cc3OC)cc2)c(OC)c1`, the growth is 88.5%.

As to `O=C(N/N=C(\CS(=O)(=O)c1ccccc1)c1cc2cc(Br)ccc2oc1=O)c1ccccc1`, the growth was 119%.

Consider `Cc1cc(N2CCN(C)CC2)nc(NCc2cc(Nc3ccnc4cc(Cl)ccc34)ccc2F)n1`, for which the growth is -53.5% (active).

`C=C[C@@H]1CCC/C=C/[C@@H]2C[C@H](O)C[C@H]2[C@H](O)/C=C/C(=O)O1`: the growth was 8.25% (active).

As for `CO[C@@H](C)Cn1c(=O)n(C)c2cnc3ccc(-c4cncc(C(C)(C)O)c4)cc3c21`, the growth is 8.97% (active).

As for `c1ccc2nc(Cn3cc[n+](Cc4ccc5ccccc5n4)c3)ccc2c1`, the growth was 8.58% (active).

With `Cc1ccc(OCCOCCOCCOc2ccc(C)n(O)c2=S)c(=S)n1O`, the growth was 37.6%.

With `Cc1cc(CO)c(O)c(CO)c1`, the growth is 80.5%.

On to `COc1c(Cl)ccc2c(-c3nc4cc(Cl)c(F)cc4s3)cc(=O)oc12`, for which the growth was -18.1% (active).

Turning to `CCCCC[C@H]1CC=C2C(=O)C(Cl)=C[C@@H]2CC=CCCCC(=O)O[C@@H](CCCCC)CC=C2C(=O)C(Cl)=C[C@@H]2CC=CCCCC(=O)O[C@@H](CCCCC)CC=C2C(=O)C(Cl)=C[C@@H]2CC=CCCCC(=O)O1`, the growth is 8.31% [8 µM] (active).

In the case of `COc1ccc2c(c1)Oc1nc(N)c(C#N)c(N)c1C2Sc1ccc(SC)cc1` (stereo not given), the growth was -22.3% (active).
